Among all 340,000 compounds or so, about 12,000 (3.5%) were called active. Roughly 18% stayed inconclusive and do not appear here. Only a selection was taken, and actives are over-represented in it overall. Unmarked numbers belong to inactive results. Calls come from the whole dose curve; as a rule, active = well fitted inhibition curve with a large enough effect; inconclusive = small, poorly fitted or top-dose-only effect, or another doubt; inactive = no such curve, though single readings can be large or run the other way.
Test: qHTS Assay for Inhibitors of Hepatitis C Virus (HCV)
Settings: Huh7.5.1 HCVcc-Cre infection, luciferase reporter, 44 h; series mostly up to 41.8 µM; activity change, negative = inhibition: at the top concentration
Method in brief: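 HCVcc-Cre virus at an moi near 0.5 was added right after compound to cells cultured 4 h from seeding (1,000 cells/well). Luciferase activity was determined 44 h later, 15 min after substrate addition at RT.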
% is set by controls: 0 for no effect and ±100 for the full control effect; potency is the fitted concentration of half-maximal effect.

SMILES | activity change, negative = inhibition | Potency
O=C(CCNC(=O)c1ccc(Br)cc1)Nc1cccc(S(=O)(=O)N2CCCCC2)c1 | -9.26% | –
Cn1c(=O)c2c(nc(NCc3ccccc3)n2CC(N)=O)n(C)c1=O | 9.34% | –
Cc1ccc(C(=O)Nc2ncccc2C)cc1S(=O)(=O)N1CCOCC1 | 11% | –
CC(C)CN(C(=O)COC(=O)c1ccc2ccccc2c1)c1c(N)n(Cc2ccccc2)c(=O)[nH]c1=O | -2.77% | –
O=C(CSc1nc2ccccc2c(=O)n1-c1ccc(F)cc1)NC1CC1 | -11.8% | –
COc1ccc(S(=O)(=O)Nc2ccc3oc(C)c(C(C)=O)c3c2)cc1 | – | 7.94 µM (active)
O=C(COC(=O)CN1C(=O)C2CCCCC2C1=O)Nc1ccc(F)c(F)c1F (stereo not drawn) | 9.46% | –
CN(CC(=O)NCCc1ccc(S(N)(=O)=O)cc1)CC(=O)Nc1ccc(F)c(F)c1F | -10.3% | –
CCn1nc(C(=O)Nc2ccc(N3CCOCC3)cc2)c2ccccc2c1=O | -5.96% | –
COc1cccc(CNC(=O)COc2cc(O)c3c(c2)OC(C)(C)CC3=O)c1 | – | 5.01 µM (active)
CCN(c1ccccc1)S(=O)(=O)c1cc(C(=O)NCc2ccccn2)ccc1C | -17.6% | –
O=C(O)c1ccc(Cn2c(=S)[nH]c3cc(Cl)ccc3c2=O)cc1 | 5.79% | –
COc1cc(C(=O)NCC(=O)NCCSc2ccc(Br)cc2)cc(OC)c1OC | -19.6% | –
COc1ccccc1N(C)S(=O)(=O)c1ccc(C(=O)N2CCC(C(N)=O)CC2)cc1 | -10.2% | –
COC(=O)c1c(NC(=O)CCCC(=O)O)sc2c1CCCCC2 | -1.74% | –
CCc1ccc(-c2nn(-c3ccccc3)cc2CSC(=N)N)cc1 | – | 10 µM (active)
O=C(NNc1c2ccccc2nc2ccccc12)c1cc2ccccc2cc1O | – | 2.82 µM (active)
CC(C)(C)c1ccc(C(=O)NCc2ccco2)cc1 | -7.43% | –
CC(OC(=O)c1ccc(S(=O)(=O)N2CCOCC2)cc1)c1ccccc1 (stereo not drawn) | -17% | –
C/C(=N\Nc1ccc(Cl)nn1)c1ccccc1O | – | 0.501 µM (active)
O=C(Nc1c[nH]c(=O)[nH]c1=O)OCc1ccccc1 | 6.8% | –
CSc1ccc(S(=O)(=O)NC2CCCCC2)cc1 | 15.8% | –
Cc1cccc(-n2ncc(Cl)c(Cl)c2=O)c1 | – | 11.2 µM (active)
N#CCSc1nc2ccc(N3CCOCC3)cc2c(=O)n1CCc1ccccc1 | – | 10 µM (active)
COc1ccccc1CC(=O)Nc1ccc(S(=O)(=O)N2CCCC2)cc1 | -19.2% | –
CN(C)C(=O)Oc1ccc2c(c1)O/C(=C\c1ccccc1)C2=O | -25.2% | –

SMILES | activity change, negative = inhibition | Potency
Cc1ccc(OCCOCCOc2ccc(Br)cc2/C=N\NC(=O)c2ccncc2)cc1 | 4.5% | –
Cc1ccc(Nc2c(O)nc[nH]c2=O)cc1C | 8.83% | –
O=C(Cc1ccccc1)n1nc(-c2ccccc2)nc1NCc1ccco1 | 6.35% | –
Cc1nc(-c2ccc(F)cc2)c(CC(=O)Nc2cccc(S(=O)(=O)N3CCOCC3)c2)s1 | -22.3% | –
Cc1ccsc1C(=O)NCCc1ccco1 | 0.166% | –
CCCCn1c(SCc2ncc(-c3ccccc3)o2)nc2cc(S(N)(=O)=O)ccc21 | – | 6.31 µM (active)
CCCCNC(=O)CSc1nc2n[nH]c(C)c2c(=N)n1-c1cccc(Cl)c1C | – | 15.8 µM (active)
O=C1c2ccccc2S(=O)(=O)N1CC(O)Cn1c2ccccc2c2ccccc21 (stereo not drawn) | 12.3% | –
CCC(C)N1C(=S)SC(C)(C)C1N(O)C(=O)NC1CCCCC1 (stereo not drawn) | 23% | –
O=C(NNS(=O)(=O)c1c(F)cc(F)c(Cl)c1F)C12CC3CC(CC(C3)C1)C2 | 6.17% | –
COc1ccc2oc(C(=O)N(CC(C)C)C3CCS(=O)(=O)C3)c(C)c2c1 (stereo not drawn) | -5.42% | –
CCCc1nc(NCc2ccc3c(c2)OCO3)c2nnn(Cc3ccccc3Cl)c2n1 | 9.92% | –
CCOc1ccc(S(=O)(=O)NCCC(=O)NCC2CCCO2)cc1 (stereo not drawn) | 12.1% | –
CC1CC(C)CN(C(=O)COC(=O)c2ccc3ncsc3c2)C1 (stereo not drawn) | -5.2% | –
CCOC(=O)c1nc(Nc2ccc(C(=O)OC)cc2)c2ccccc2n1 | -16% | –
O=C1Cc2cc(S(=O)(=O)Nc3cccc(F)c3)ccc2N1 | 13.7% | –
Cc1ccc(NC(=O)CN(C)C(=O)Cn2nnc(-c3ccccc3)n2)cc1 | 4.12% | –
COc1ccc(S(=O)(=O)Nc2cccc3c2O[C@H](CN(C)S(=O)(=O)c2ccc(OC)cc2)[C@@H](C)CN([C@H](C)CO)C3=O)cc1 | 13.2% | –
Cc1ccc(C)c(NS(=O)(=O)c2cc(Br)cnc2N)c1 | 3.9% | –
CC(CC(=O)O)CC(=O)NNC(=O)c1cccc(Br)c1 (stereo not drawn) | 7.99% | –
CCCCn1c(SCC(=O)NCCc2ccc(OC)c(OC)c2)nc2c1c(=O)n(C)c(=O)n2C | -4.19% | –
O=C(NCC1(N2CCCCC2)CCCCC1)c1cccc(S(=O)(=O)Nc2ccccc2Cl)c1 | 15.5% | –
O=C(Nc1ccc(NC(=O)c2ccc3c(c2)OCO3)cc1)c1cccc(Cl)c1 | 3.43% | –
Cn1cccc1C(=O)OCC(=O)NCCc1ccccc1 | 14% | –
CC(=O)N1CCCc2cc(S(=O)(=O)N3CCCC(C(=O)N4CCN(c5cccc(Cl)c5)CC4)C3)ccc21 (stereo not drawn) | – | 3.16 µM (active)
COc1ccc(C(=O)NCC2CCCN2S(=O)(=O)c2cccs2)cc1OC (stereo not drawn) | -3.06% | –

SMILES | activity change, negative = inhibition | Potency
N=c1n(Cc2ccc(Cl)cc2)c2ccccc2n1CC(O)c1ccco1 (stereo not drawn) | – | 11.2 µM (active)
COc1ccc(CN2CCC(n3nccc3NC(=O)CCCc3ccccc3)CC2)cc1C | – | 10 µM (active)
CCOC(=O)c1cc(=O)c2ccc(OCc3ccccc3)cc2o1 | 23.8% | –
COc1ccccc1C(c1nnnn1C(C)(C)C)N1CCN(Cc2ccccc2)CC1 (stereo not drawn) | -20.2% | –
Cc1cc(N2CCOCC2)nc(-c2ccc(Br)cc2)n1 | – | 10 µM (active)
O=C(c1cccc(C(=O)N2CCN(c3ccc(F)cc3)CC2)c1)N1CCN(c2ccc(F)cc2)CC1 | – | 11.2 µM (active)
CC(=O)N(Cc1cc(=O)[nH]c2ccccc12)c1ccc(C)cc1C | 19.2% | –
Cc1cccc(N2CCN(c3ccc(C(N)=O)cc3[N+](=O)[O-])CC2)c1C | 22.1% | –
COc1ccc(/C=C2/C(=O)N(c3ccccc3)N=C2C)c(OC)c1 | 19% | –
CC(=O)c1ccc(NC(=O)CCNS(=O)(=O)c2cc(Br)cnc2N)cc1 | -1.13% | –
COc1ccc(CCN(C)C(=O)C2CCCN(Cc3ccc(OC)c(OC)c3)C2)cc1OC (stereo not drawn) | 2.61% | –
CCOCCCNc1nc(-c2ccccc2)nc2ccccc12 | -23.1% | –
O=C(NCCCc1ccccc1)C(=O)NCC1OCCN1S(=O)(=O)c1ccccc1 (stereo not drawn) | -12.1% | –
O=C(Nc1cc(-c2nn(CC(=O)N3CCCCC3)c(=O)c3ccccc23)ccc1N1CCOCC1)c1ccc(Cl)cc1 | -11.3% | –
COc1cc(OC)cc(-c2c(C#Cc3ccsc3)c3cc(-c4ccc(SC)cc4)ccc3n2C)c1 | -10.3% | –
O=C(Nc1ccccc1C(=O)NCC1CCCO1)c1ccccc1F (stereo not drawn) | 2.29% | –
O=C(OCc1nnc(-c2ccccc2)o1)c1cc(=O)[nH]c2ccccc12 | -1.44% | –
O=C(COC(=O)c1ccc(O)cc1O)NC(=O)c1ccccc1 | 17.8% | –
COc1ccc(C2CC(c3cccs3)=NN2c2ccc(F)cc2)cc1OC (stereo not drawn) | -5.17% | –
COc1ccc(C2CC(c3cccs3)=NN2C(=O)CCC(=O)O)cc1OC (stereo not drawn) | 4.23% | –
c1ccc(-c2oc3ncnc(N4CCOCC4)c3c2-c2ccccc2)cc1 | -11% | –
Cc1ccc(S(=O)(=O)N2CCN(c3ncnc4ccccc34)CC2)cc1 | – | 8.91 µM (active)
CC(=O)Nc1cccc(-c2cnc3ccccc3n2)c1 | -2.87% | –
Cc1cc(C)n2nc(C(=O)OCC(=O)N(C)CC(=O)Nc3ccc(F)cc3)nc2n1 | -0.618% | –
CC(C)Oc1ccc(C(=O)NCC(=O)Nc2ccc3c(c2)CCC3)cc1 | 17.9% | –
Cc1ccccc1C(=O)NC(=S)Nc1ccc(N2CCN(C(=O)c3ccccc3)CC2)cc1 | – | 11.2 µM (active)

SMILES | activity change, negative = inhibition | Potency
CCCCN(C(=O)C1CCC1)c1c(N)n(Cc2ccccc2)c(=O)[nH]c1=O | 0.645% | –
O=S(=O)(Nc1ccc(O)c2ccccc12)c1ccc(OC(F)(F)F)cc1 | -0.296% | –
COc1cccc(CNc2nc3nc4c(c(=O)n3[nH]2)CCC4)c1 | 8.96% | –
O=C(COc1coc(CN2CCN(c3ccccc3F)CC2)cc1=O)N1CCc2ccccc21 | 13.6% [at 8.37 µM] | –
COc1ccc(-c2nc(N)ncc2-c2ccc(Cl)cc2)c(O)c1 | -24.2% | –
COc1cccc(NC(=O)CSc2nnc(C3CCCCC3)n2N)c1 | -4.82% | –
Cc1ccc(C(=O)NCC(c2cccs2)N(C)C)cc1S(=O)(=O)N1CCOCC1 (stereo not drawn) | 0.639% | –
COc1ccc(CCNC(=O)C(=O)NCC2OCCN2S(=O)(=O)c2ccc(OC)c(C)c2)cc1 (stereo not drawn) | – | 15.8 µM (active)
O=C(c1ccc(Cl)cc1)c1ccc(OCC(O)CN2CCCCC2)cc1 (stereo not drawn) | – | 14.1 µM (active)
COc1ccc(CNc2nccs2)cc1 | 13.7% | –
C=CCn1c(SCC(=O)Nc2ccc(NC(C)=O)cc2)nc2sc(C)c(C)c2c1=O | -14.7% | –
CC1(C)Cc2cccc(OCC(N)=O)c2O1 | 8.67% | –
COc1ccc(OC)c(NC(=O)COC(=O)Cc2ccsc2)c1 | -5.62% | –
CC(C)Sc1nc(N)nc2c1ncn2C1OC(CO)C(O)C1O (stereo not drawn) | 5.19% | –
CC(C)Oc1ccc(S(=O)(=O)N2CCOCC2)cc1NC(=O)C1CSC2(C)CCC(=O)N12 (stereo not drawn) | -20.8% | –
COc1cc(CC(=O)Nc2nc(-c3ccc(F)c(F)c3)cs2)cc(OC)c1OC | – | 10 µM (active)
CCOc1ccc(CCNC(=O)CN2C(=O)NC3(CCc4ccccc43)C2=O)cc1OCC (stereo not drawn) | 7.59% | –
COc1cccc(-c2cc3nc4c(c(N5CCC6(CC5)OCCO6)n3n2)CCCC4)c1 | – | 12.6 µM (active)
Cc1cccc(-n2c(=O)c3c(C)c(C)sc3n(CC(N)=O)c2=O)c1 | 6.73% | –
CC1CCN(C(=O)CCc2nnc3ccc(NCc4ccco4)nn23)CC1 | 18.5% | –
O=C(Cn1cnc2c(OCc3ccccc3)ncnc21)NCCCn1ccnc1 | 5.21% | –
COc1cccc(CC(=O)Nc2nc(-c3ccc(OC)c(OC)c3)cs2)c1 | – | 12.6 µM (active)
CCC1(c2ccccc2)NC(=O)N(CC(=O)Nc2ccccc2C(=O)NC2CCCC2)C1=O (stereo not drawn) | -12.5% | –
CC1CN(Cc2ccccc2)C(=S)NC1=O (stereo not drawn) | 33.1% | –
COC1=CC(=O)OC(C)(c2ccccc2)C1 (stereo not drawn) | 15.7% | –

Reference: PubChem BioAssay AID651820 (National Center for Advancing Translational Sciences (NCATS), 2012)
